# Compound activity deposited in PubChem BioAssay by several laboratories.
# AHR act: human AHR activation; AHR-responsive luciferase reporter cells, luminescence; activation, % at 5 µM; hit rate 2.5% among 320,000; in the data active = activation above about 47%;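 also: 0% = vehicle wells and 100% = reference agonist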
# MITF TRPM1 HTS: activators of MITF-driven TRPM1 promoter activity in SK-MEL-5 cells. activation, % at 12.5 µM. SK-MEL-5 TRPM1-promoter luciferase, 24 h; % of positive control, neutral wells = 0. hit rate 0.75% among 300,000. AID 588334;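 active = mean activation of at least 80% with every replicate also reaching 80%; inconclusive = mean reaches 80% but some replicate falls short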;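 also: 0% = neutral control wells and 100% = parthenolide positive control wells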
# GAA850 FXN act: increases GAA850 frataxin promoter reporter activity. AID 540364. hit rate 0.56% among 360,000. HEK293 lucGAA850 FXN promoter luciferase reporter, 24 h; percent of 10 µM SAHA response. activation, % at 6 µM;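 active = activation above the average of all compounds screened plus 3 SD, cutoff fixed separately per campaign, cut at about 7.5% in these data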;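 also: 0% = DMSO wells and 100% = 10 µM SAHA wells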
# esBAF inh: inhibitors of esBAF chromatin remodeling in mouse ES cells | Bmi1-luciferase knock-in reporter, 24 h; 100% = twice the neutral-well signal | reporter increase, % at 12.5 µM | hit rate 2% among 350,000 | AID 602393; in the data active = activation above about 40%; inconclusive = no clear call, values can overlap the other calls;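 also: 0% = median of the plate's neutral control wells and 100% = double that signal; a rise in the Bmi1 reporter signal indicates esBAF inhibition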
# Wnt bcat act: activators of Wnt/beta-catenin signaling; activation, % at 9.35 µM; Wnt/beta-catenin reporter cell assay, activator, plate reader; hit rate 1.2% among 300,000; in the data active = activation above about 30%, passing the limit was not always enough; inconclusive = no clear call, values can overlap the other calls;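 also: 0% = neutral control wells and 100% = positive control wells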
# GAA30 FXN cntr: activates GAA30 frataxin promoter, counter-screen for GAA850 activators; shares compounds with GAA850 FXN act; HEK293 lucGAA30 FXN promoter luciferase, 24 h; DMSO = 0%, 5 µM ipriflavone = 100%; activation, % at 6 µM; hit rate 66% among 1,900;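 active = mean activation above the mean of solvent-only control wells plus 3 SD, cut at about 22% in these data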;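 also: counterscreen of GAA850 promoter hits where activity marks nonselective or luminescence artifacts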
# GAA850 confirm: confirmation of GAA850 frataxin (FXN) promoter activators; AID 588351; activation, % at 6 µM; shares compounds with GAA850 FXN act; hit rate 86% among 1,900; HEK293 lucGAA850 FXN promoter luciferase reporter, 24 h; 100% = activation by SAHA;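 active = mean activation above a set limit taken from the primary screen, cut at about 8% in these data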;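 also: 0% = DMSO wells and 100% = 10 µM SAHA wells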
# * hit, by the source's call; u = inconclusive; x = no result shown. Shown are actives, neighbours in structure and some others; about 4.2% of the full set was active somewhere.
SMILES,AHR act,MITF TRPM1 HTS,GAA850 FXN act,esBAF inh,Wnt bcat act,GAA30 FXN cntr,GAA850 confirm
O=C1C(Cc2ccccc2)SC(=Nc2ccccc2)N1c1ccccc1 (stereo unspecified),2.4,3.9,2.0,-9.2,x,x,x
O=S1(=O)CCN(c2ccccc2CC(c2c[nH]c3ccccc23)c2c[nH]c3ccccc23)CC1,x,x,16.2*,x,-2.8,41.6*,21.1*
CC(NC(=O)/C(C#N)=C/c1ccc([N+](=O)[O-])o1)c1ccccc1 (stereo unspecified),-0.5,-57.9,10.3*,0.1,4.2,-55.9,8.5*
CC(=O)c1ccc(NC(=O)CSc2nc(N)c3cc4c(nc3n2)CCCC4)cc1,7.4,69.7,7.7*,x,6.3,100.7*,27.4*
CSc1ncnc2c1ncn2CCCN[C@H](C)c1cccc2ccccc12,x,x,9.6*,2.3,-2.3,19.0,9.8*
Cc1ccc(S(=O)(=O)Nc2ccc3c(c2)C(=O)N([C@H](C)CO)C[C@H](C)[C@H](CN(C)C(=O)Nc2ccc4c(c2)OCO4)O3)cc1,x,x,x,-3.0,x,x,x
COc1ccc(CN2CCC2(C)C(=O)Nc2cccc(NS(C)(=O)=O)c2)c2ccccc12 (stereo unspecified),x,x,16.8*,-2.8,-2.8,7.8,18.7*
Cc1cc(C)nc(N2N=C(C(C)(C)C)CC2=O)n1,5.2,4.2,16.2*,-4.9,-3.0,21.3,8.0*
O=C(N(Cc1ccccc1)c1ccccn1)C12CC3CC(CC(C3)C1)C2,3.3,x,10.6*,-15.4,x,30.7*,11.3*
Cc1ccc(-c2nsc(SCC(=O)NCc3ccc4c(c3)OCO4)n2)cc1,10.4,5.8,2.2,x,-1.2,x,x
COc1ccccc1CNC(=O)C[C@H]1CC[C@@H]2[C@H](COC[C@H](O)CN2C(=O)Nc2ccc(C(F)(F)F)cc2)O1,x,x,x,-2.8,x,x,x
C[C@H](CO)N1C[C@H](C)[C@H](CN(C)S(=O)(=O)c2cccs2)Oc2ccc(NC(=O)Cn3cnnn3)cc2C1=O,x,x,x,1.6,x,x,x
CCCNC(=O)C[C@H]1CC[C@@H]2[C@H](COc3ccc(NC(=O)Nc4ccccc4)cc3C(=O)N2C)O1,x,x,x,-4.5,x,x,x
CO[C@H]1CN(C)C(=O)c2ccc(NC(=O)C3CC3)cc2OC[C@@H](C)N(C(=O)C2CCOCC2)C[C@@H]1C,x,x,x,-3.8,x,x,x
CCCS(=O)(=O)Nc1ccc(N2CCCCC2)c(S(=O)(=O)Nc2ccccc2OC)c1,x,-0.6,7.8*,-4.4,-4.1,18.8,9.1*
CC(=O)Nc1cc2c(=O)n(Cc3ccccc3)c(C)nc2cc1N1CCOCC1,23.2,1.1,2.3,31.8,13.6,x,x
O=[N+]([O-])c1nn(-c2ccc3c(c2)OCCO3)n(O)c1=NCc1ccc(F)cc1Cl,4.2,78.1,9.8*,18.9,-2.1,91.2*,29.6*
Cc1ccccc1-c1cn(-c2ccccc2)c(=S)[nH]1,19.8,-1.9,-1.0,2.2,-0.4,x,x
C(=N\NCc1ccccc1)/c1ccc2nccnc2c1,24.6,x,1.8,x,28.7,x,x
COc1cccc(C(=O)Nc2ccc3c(c2)C(=O)N(C)[C@@H]2CC[C@H](CC(=O)NCc4ccccc4F)O[C@@H]2CO3)c1,x,x,x,5.9,x,x,x
CCCC(=O)Nc1ccc2c(c1)OC[C@H](C)N(Cc1ccccc1F)C[C@H](C)[C@H](OC)CN(C)C2=O,x,x,x,2.7,x,x,x
C[C@H]1CN([C@@H](C)CO)C(=O)Cc2cc(NC(=O)c3ccncc3)ccc2O[C@H]1CN(C)C(=O)Nc1cccc2ccccc12,x,x,x,2.5,x,x,x
[S-]C(=Nc1ccc(Cl)cc1)N[n+]1ccccc1,5.9,-1.0,3.3,x,0.6,x,x
CC1CCc2c(sc(NC(=O)c3noc4c3CCCC4)c2C(N)=O)C1 (stereo unspecified),x,141.2*,7.8*,x,28.8,102.4*,29.3*
O=C(O)c1cccc(NC(=S)NC(=O)c2ccc3ccccc3c2)c1,-6.1,-37.5,-2.9,x,15.8,x,x
SMILES,AHR act,MITF TRPM1 HTS,GAA850 FXN act,esBAF inh,Wnt bcat act,GAA30 FXN cntr,GAA850 confirm
Cc1cc(SCC(=O)N(CC(C)C)c2c(N)n(CC(C)C)c(=O)[nH]c2=O)nc2ccccc12,3.9,4.1,-2.5,-0.9,-1.2,x,x
O=C(Nc1ccc(NC(=O)c2cccnc2)cc1)c1ccccc1,-3.0,5.9,1.4,-0.5,-1.7,x,x
CCOC(=O)c1oc2c(c1C)/C(=N/O)CCC2,1.3,70.3,8.0*,39.0,57.4*,64.9*,22.8*
CCN(CC(O)CON=C1c2ccccc2-c2ccccc21)S(=O)(=O)c1ccc(C)cc1 (stereo unspecified),6.9,-18.0,7.6*,x,-7.1,7.6,15.0*
CN(C)C(=S)N=c1ssc(=S)n1Cc1ccccc1,x,-29.8,21.0*,x,-6.0,3.8,28.1*
CCCC(=O)Nc1ccc2c(c1)OC[C@@H](C)N(Cc1ccccc1F)C[C@H](C)[C@H](OC)CN(C)C2=O,x,x,x,-3.4,x,x,x
Nc1nc2sc3c(c2c(=O)s1)CCCC3,2.4,40.7,8.2*,35.9,1.3,69.8*,27.8*
COc1nc(N)nc(NC(=O)c2cccs2)c1N=O,5.9,3.7,15.7*,18.4,-2.6,4.2,31.1*
CCN(C[C@H]1N[C@@](C)(C(=O)OC)[C@H]2C(=O)N(Cc3ccccc3)C(=O)[C@@H]12)C(=O)Nc1ccc(Cl)cc1,1.9,7.9,14.2*,4.3,-0.4,36.9*,14.7*
COc1cc2c(cc1OC)C1=C(C#N)CC/C(=N\S(=O)(=O)c3cccc(Cl)c3)N1CC2,2.8,-2.7,8.2*,-11.6,x,27.2*,13.9*
Nc1nc(-c2ccc3ccccc3c2)cs1,6.2,u,7.4,x,17.4,x,x
O=C(N/N=C/C(Br)=C\c1ccccc1)c1ccc2nc[nH]c2c1,17.7,24.4,8.5*,x,x,37.9*,18.6*
C[C@@H]1CN([C@@H](C)CO)C(=O)c2cccc(NC(=O)Nc3ccc4c(c3)OCO4)c2O[C@H]1CN(C)C(=O)Nc1ccc(F)cc1,x,x,x,-4.4,x,x,x
Cc1csc(NC(=O)CSc2ccccc2F)n1,9.0,43.0,12.0*,x,0.8,78.4*,25.2*
Clc1cccc(CNc2ccn3nc(-c4ccc(OCCN5CCOCC5)cc4)cc3n2)c1,x,x,-1.2,-2.7,-3.8,x,x
C=CCNc1nc(SCC=C)nc2ccsc12,10.2,-3.0,7.9*,1.0,x,21.3,9.7*
O=[N+]([O-])c1c(Nc2ccccc2O)cc(Cl)c2nonc12,x,-105.6,10.8*,-31.8,-7.5,-78.6,-7.9
COc1ccc(CNC(=O)Nc2ccccc2)cc1,7.3,60.2,5.7,29.4,29.0,x,x
Cc1nc([N+](=O)[O-])cn1CC(O)c1ccccc1 (stereo unspecified),-0.7,x,0.4,x,-1.5,x,x
CCc1ccc(O)c(-c2cc(C(=O)Nc3cccnc3)[nH]n2)c1,8.4,108.6*,7.8*,55.8*,u,97.0*,30.5*
COc1ccc(NC(=O)Nc2ccc3c(c2)CC(=O)N([C@H](C)CO)C[C@H](C)[C@@H](CN(C)Cc2ccccc2)O3)cc1,x,x,x,-2.0,x,x,x
CCCn1cnc2c(SCc3ccc(Cl)cc3)nc(N)nc21,x,33.1,9.8*,38.9,2.1,45.3*,25.3*
C=CCNc1nnc(-c2ccncc2)s1,1.6,7.8,0.8,x,x,x,x
CCN(CC)C(=S)SSC(=S)N(CC)CC,x,-28.6,20.1*,6.9,-1.9,-116.7,-34.4
